The text below walks through data of PubChem BioAssay AID2284368 (EPA ToxCast).

Results filed as inconclusive are left out. Active and inactive are the calls of the source. How the source made its calls: active means hit-call score of the fitted dose curve at least 0.9, where 1 is the maximum; inconclusive means response in the unintended direction; inactive means score below 0.9.

Estrogen receptor (Homo sapiens), sequence (P03372 whole entry, looked up): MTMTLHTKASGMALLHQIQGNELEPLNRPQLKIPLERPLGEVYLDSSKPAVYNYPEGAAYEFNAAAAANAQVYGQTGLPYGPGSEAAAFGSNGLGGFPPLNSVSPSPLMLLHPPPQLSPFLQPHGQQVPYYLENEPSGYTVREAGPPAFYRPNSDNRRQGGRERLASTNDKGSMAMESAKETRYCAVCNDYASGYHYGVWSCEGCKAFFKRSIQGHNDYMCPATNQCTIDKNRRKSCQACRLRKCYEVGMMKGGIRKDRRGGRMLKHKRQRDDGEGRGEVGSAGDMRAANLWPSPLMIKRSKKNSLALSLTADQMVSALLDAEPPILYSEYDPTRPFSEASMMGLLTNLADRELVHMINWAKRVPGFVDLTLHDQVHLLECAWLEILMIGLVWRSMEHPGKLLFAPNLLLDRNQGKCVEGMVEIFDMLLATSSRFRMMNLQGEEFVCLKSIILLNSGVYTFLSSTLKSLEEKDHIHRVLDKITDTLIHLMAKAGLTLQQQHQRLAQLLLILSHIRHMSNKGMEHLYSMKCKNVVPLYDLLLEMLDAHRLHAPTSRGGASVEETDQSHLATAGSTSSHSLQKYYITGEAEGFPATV

In the test the target is Estrogen receptor (Homo sapiens) (UniProt P03372). Put plainly: ATG_hERa_EcoTox2: Attagene TRANS-FACTORIAL EcoTox-2 HepG2 Assay for human Estrogen Receptor (ER). How it is done:
ATG_EcoTox2 is a cell-based, multiplexed assay created by modifying the existing Attagene TRANS-FACTORIAL system to include a panel of nuclear receptors from some or all the following species: human (Homo sapiens), african clawed frog (Xenopus laevis), rainbow trout (Oncorhynchus mykiss), japanese medaka (Oryzias latipes), and zebrafish (Danio rerio). The ECOTOX2-FACTORIAL format uses HepG2, a human liver cell line, with measurements taken at 24 hours after chemical dosing in a 24-well plate. ATG_hERa_EcoTox2 is one of 29 assay components measured or calculated from the ATG_EcoTox2 assay. It is designed to make measurements of mRNA induction, a form of inducible reporter, as detected with fluorescence intensity signals by Reverse transcription polymerase chain reaction (RT-PCR) and Capillary electrophoresis technology.The assay endpoint ATG_hERa_EcoTox2 was analyzed in the positive analysis fitting direction relative to DMSO as the negative control and baseline of activity. Using a type of inducible reporter, measures of mRNA for gain-of-signal activity can be used to understand the reporter gene at the transcription factor-level as they relate to the gene ER. Furthermore, this assay endpoint can be referred to as a primary readout, because this assay has produced multiple assay endpoints where this one serves a reporter gene function. To generalize the intended target to other relatable targets, this assay endpoint is annotated to the nuclear receptor intended target family, where the subfamily is steroidal.
Human liver HepG2 cells are transiently transfected with multiple reporter transcription units (MRTUs) in 6-well plates using FuGene 6 reagent (Roche; 3 ml FuGene/1 mg DNA). The MRTU constructs are regulated by a cis-regulating element (promoter). Each RTU expresses a GAL4-UAS that regulates the transcription of a nearby target reporter gene sequence. A major difference between the CIS and TRANS system is that in CIS activities of endogenous TFs are measured, whereas the TRANS assay evaluates changes in activities of exogenous, chimeric NR-Gal4 proteins. […] At the end of 24 hour incubation, total RNA was isolated using TriZol reagent (Invitrogen). The isolated RNA is then reverse-transcribed using oligo(dT) primer and Mo-MLV reverse transcriptase (Invitrogen) with DNAse I (Ambion) treatment for 30 min. The one-tenth of the produced cDNA was amplified by PCR using Taq DNA polymerase (Invitrogen) and two reporter sequence-specific primers. […] The fragments were purified using Qiaquick PCR columns (Qiagen), analyzed on an ABI 3130xL genetic analyzer (Applied Biosystems) with peak positions identified by using a set of X-rhodamine (ROX)-labeled MapMarker1000 molecular weight standards (BioVentures). […]
Take `O=P(Oc1ccccc1)(Oc1ccccc1)Oc1ccccc1`: the half-maximal activity concentration (AC50) was 3.41 µM (active). For `CCCCOCN(C(=O)CCl)c1c(CC)cccc1CC`, the compound was called inactive. The same measure, in the same setting: then `[Cl][Sn]([c]1ccccc1)([c]1ccccc1)[c]1ccccc1`, with “inactive”. Regarding `O=S(=O)(O)C(F)(F)C(F)(F)C(F)(F)C(F)(F)C(F)(F)C(F)(F)F`, the AC50 is 50 µM (active).
